For assay [1], the target named is Acetylcholinesterase (Homo sapiens) (UniProt P22303). Nature of the assay: Acetylcholinesterase (AChE) small molecule antagonists: colormetric cell-based qHTS assay (AID 1347395). Further: nearly all actives have a fitted effect of over 30% in size. A digest of the protocol:
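SH-SY5Y cells, plated overnight at 37 C, were exposed to compounds for 30 min at 37 C and 5% CO2. Acetylthiocholine plus DTNB was then added, and thiocholine from endogenous AChE was quantified colorimetrically after 90 min at 37 C.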
(In general: In qHTS, concentration-response curves come from the screen itself.)

For assay [2] the target is unchanged. Description: Acetylcholinesterase (AChE) small molecule antagonists: enzyme-based qHTS assay (AID 1347397). Further: nearly all actives have a fitted effect of over 55% in size. Further: potency means the concentration at half of the fitted maximal effect. The conditions noted are these: Potency: AChE enzyme activity inhibition; outcome: AChE enzyme activity inhibition. A digest of the protocol:
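Colorimetric DTNB readout of acetylthiocholine hydrolysis, 10 min at room temperature, after 30 min room-temperature exposure of 50 mU/mL recombinant human enzyme to compound; DMSO vehicle control.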

For assay [3] the target is unchanged. Description: Acetylcholinesterase (AChE) small molecule antagonists: fluorescence cell-based qHTS assay (AID 1347398). Further: nearly all actives have a fitted effect of over 50% in size. Further: potency means the concentration at half of the fitted maximal effect. The conditions noted are these: Potency: AChE activity; outcome: AChE activity. A digest of the protocol: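 Cellular AChE activity read as thiocholine from acetylthiocholine hydrolysis, detected by Thiolite Green fluorescence at 490/520 nm after 40 min at room temperature. Compounds were pre-incubated 30 min at 37 C on adherent SH-SY5Y cells.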

For assay [4] the target is unchanged. Description: Acetylcholinesterase (AChE) small molecule antagonists: enzyme-based qHTS assay with human liver microsomes (AID 1347399). Further: nearly all actives have a fitted effect of over 60% in size. The conditions noted are these: Potency: qHTS inhibition; outcome: qHTS inhibition. A digest of the protocol: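 Recombinant human AChE (50 mU/mL in the enzyme mix) and human liver microsomes (0.25 mg/mL final) were preincubated with compound and NADPH (0.25 mg/mL final) for 30 min at 37 C. Acetylthiocholine/DTNB was then added; thiocholine was read colorimetrically after 10 min at room temperature.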

Values joined by “and” are separate entries in the source; they are usually repeats but may differ in a detail not shown here. Equal values may be shown once. Results filed as inconclusive are left out. More than one record can exist for a structure, and the calls need not agree. Active and inactive are the calls of the source. The call rests on the fitted dose curve.
On the % scale 0 is the no-effect control and ±100 the full control effect.

Chain of Acetylcholinesterase (Homo sapiens) (P22303 whole entry, looked up): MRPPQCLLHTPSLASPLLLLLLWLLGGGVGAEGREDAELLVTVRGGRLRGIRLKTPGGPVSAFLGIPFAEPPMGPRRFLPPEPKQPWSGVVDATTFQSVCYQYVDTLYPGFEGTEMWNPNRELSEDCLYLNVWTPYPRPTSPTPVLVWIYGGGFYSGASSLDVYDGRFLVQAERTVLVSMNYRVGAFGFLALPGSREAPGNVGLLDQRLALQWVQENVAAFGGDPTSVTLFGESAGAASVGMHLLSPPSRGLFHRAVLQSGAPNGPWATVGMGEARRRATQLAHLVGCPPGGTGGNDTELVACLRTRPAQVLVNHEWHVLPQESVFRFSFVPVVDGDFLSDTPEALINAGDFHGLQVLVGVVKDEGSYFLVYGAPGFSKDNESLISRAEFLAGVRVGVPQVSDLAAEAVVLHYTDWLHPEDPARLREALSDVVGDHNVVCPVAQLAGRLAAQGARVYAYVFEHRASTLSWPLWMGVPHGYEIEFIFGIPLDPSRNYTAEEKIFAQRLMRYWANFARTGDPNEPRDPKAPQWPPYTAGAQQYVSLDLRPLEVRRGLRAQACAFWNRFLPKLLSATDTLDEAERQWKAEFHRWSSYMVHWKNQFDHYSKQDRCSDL

Regarding `CCCCCC1CCC(=O)O1` (stereo unspecified), the Potency entry in assay [1], in assay [2], in assay [3] and in assay [4] was “inactive” each time.

Turning to `O=C(CC(=O)c1ccccc1)c1ccccc1`, the Potency entry in assay [1], in assay [2], in assay [3] and in assay [4] was “inactive” in each case.

For `CN=C(NC#N)NCCSCc1nc[nH]c1C`, the Potency entry in assay [1], in assay [2], in assay [3] and in assay [4] was “inactive” in each case.

Turning to `CC(C)(C(=O)c1cccnc1)c1cccnc1`, the Potency result in assay [1], in assay [2], in assay [3] and in assay [4] was “inactive” throughout.

Turning to `C(=C/c1ccccc1)/c1ccccc1`, the Potency entry in assay [1], in assay [2], in assay [3] and in assay [4] was “inactive” each time.

As for `O=c1[nH]c2ccccc2c(=O)n1CCCl`, the Potency entry in assay [1], in assay [2], in assay [3] and in assay [4] was “inactive” in each case.

As to `CCCCCCCC/C=C\CCCCCCCC(=O)OC[C@@H](O)[C@H]1OC[C@H](O)[C@H]1O`, the Potency result in assay [1], in assay [2], in assay [3] and in assay [4] was “inactive” in each case.

In the case of `O=C(O)CCNC(=O)c1ccc(N=Nc2ccc(O)c(C(=O)O)c2)cc1`, the Potency result in assay [1], in assay [2], in assay [3] and in assay [4] was “inactive” each time.

As for `NC(N)=O`, the Potency entry in assay [1], in assay [2], in assay [3] and in assay [4] was “inactive” throughout.

For `CC(=O)Nc1ccc(OCC(O)CNC(C)C)cc1` (stereo unspecified), the Potency entry in assay [1], in assay [2], in assay [3] and in assay [4] was “inactive” in each case.

As for `CCCCCCCCCCCCCCC(=O)NC(CO)CCCCCCCCCCCCCC` (stereo unspecified), the Potency result in assay [1], in assay [2], in assay [3] and in assay [4] was “inactive” throughout.

Consider `CCCCCCCCCCCCCCCC[N+](C)(C)Cc1ccccc1`, for which the Potency entry in assay [1] and in assay [4] was “inactive” throughout. The Potency in assay [2] was 82.2 µM (active) and 32.3 µM (active) and 38.9 µM (active); in assay [3], 46.2 µM (active) and 57.4 µM (active).

`CC(=O)NCc1c(I)c(NC(C)=O)c(I)c(C(=O)O)c1I`: the Potency entry in assay [1], in assay [2], in assay [3] and in assay [4] was “inactive” each time.

`CCN(Cc1cccnc1)C(=O)c1cccc(Cl)c1[C@]1(C)C(=O)N(Cc2ccc(OC)cc2OC)c2ccc(Cl)cc21`: the Potency result in assay [1], in assay [2], in assay [3] and in assay [4] was “inactive” in each case.

For `CC(C)(C)c1ccc(O)c(C(C)(C)C)c1`, the Potency result in assay [1], in assay [2], in assay [3] and in assay [4] was “inactive” throughout.

On to `Nc1nc2ccc(OC(F)(F)F)cc2s1`, for which the Potency result in assay [1], in assay [2], in assay [3] and in assay [4] was “inactive” throughout.

Regarding `C1CCCNCCC1`, the Potency result in assay [1], in assay [2], in assay [3] and in assay [4] was “inactive” throughout.

Consider `CC(C)(C)c1n[nH]c(=S)n(N)c1=O`, for which the Potency result in assay [1], in assay [2], in assay [3] and in assay [4] was “inactive” throughout.

With `CCC(CC)C(=O)O`, the Potency entry in assay [1], in assay [2], in assay [3] and in assay [4] was “inactive” throughout.

For the compound `CCC(COC(=O)CCS)(COC(=O)CCS)COC(=O)CCS`, the Potency entry in assay [1], in assay [2], in assay [3] and in assay [4] was “inactive” each time.

In the case of `C[C@@H]1CN(c2c(F)c(N)c3c(=O)c(C(=O)O)cn(C4CC4)c3c2F)C[C@H](C)N1`, in assay [1], the activity, negative = inhibition is 1.94% [at 23.6 µM] (inactive). The activity change, negative = inhibition in assay [2] is -2.1% [at 23.6 µM] (inactive); in assay [3] it was -0.604% [at 23.8 µM] (inactive); in assay [4], 0.841% [at 23.6 µM] (inactive).

On to `O=C(O)CCCCCC(=O)O`, for which the Potency entry in assay [1], in assay [2], in assay [3] and in assay [4] was “inactive” each time.

With `CCCCCCCN`, the Potency entry in assay [1], in assay [2], in assay [3] and in assay [4] was “inactive” each time.

Consider `C[Si](C)(C)O[Si](C)(C)C`, for which the Potency entry in assay [1], in assay [2] and in assay [4] was “inactive” in each case. Moreover, the Potency in assay [3] is 35.4 µM (active) and inactive.

Take `CCCCS(=O)(=O)N[C@@H](Cc1ccc(OCCCCC2CCNCC2)cc1)C(=O)O`: the Potency entry in assay [1], in assay [2], in assay [3] and in assay [4] was “inactive” each time.

On to `CC(C)NC(=O)NC(C)C`, for which the Potency entry in assay [1], in assay [2], in assay [3] and in assay [4] was “inactive” throughout.

In the case of `CCOc1ccc(NC(N)=O)cc1`, the Potency entry in assay [1], in assay [2], in assay [3] and in assay [4] was “inactive” throughout.

Take `Cc1c(C2(c3cc(Br)c(O)c(Br)c3C)OS(=O)(=O)c3ccccc32)cc(Br)c(O)c1Br`: the Potency result in assay [1], in assay [2], in assay [3] and in assay [4] was “inactive” each time.

On to `CN1CC(=O)N/C1=N/C(=O)Nc1cccc(Cl)c1`, for which the Potency result in assay [1], in assay [2], in assay [3] and in assay [4] was “inactive” throughout.

As for `CCN(CC)CCOC(=O)C1(C2CCCCC2)CCCCC1`, the Potency result in assay [1], in assay [2], in assay [3] and in assay [4] was “inactive” in each case.

Consider `CC(C)NNC(=O)c1ccncc1`, for which the Potency result in assay [1], in assay [2], in assay [3] and in assay [4] was “inactive” in each case.

Regarding `C[Si](C)(CCCN)O[Si](C)(C)CCCN`, the Potency result in assay [1], in assay [2], in assay [3] and in assay [4] was “inactive” each time.

On to `CCCCCOC(=O)CCC`, for which the Potency entry in assay [1], in assay [2], in assay [3] and in assay [4] was “inactive” throughout.

As for `CN(C)c1ccc(C2(c3ccc(N(C)C)cc3)OC(=O)c3cc(N(C)C)ccc32)cc1`, the Potency result in assay [1], in assay [2], in assay [3] and in assay [4] was “inactive” each time.

In the case of `CC(C)(C)c1ccc(C(=O)CCCCl)cc1`, the Potency entry in assay [1], in assay [2], in assay [3] and in assay [4] was “inactive” throughout.

Regarding `O=C(CCCl)NCc1ccccc1`, the Potency result in assay [1], in assay [2], in assay [3] and in assay [4] was “inactive” in each case.

Consider `Cc1ccc(S(=O)(=O)NC(=O)NC2CCCCCCC2)cc1`, for which the Potency result in assay [1], in assay [2], in assay [3] and in assay [4] was “inactive” throughout.

With `CC/C=C\C#N`, the Potency result in assay [1], in assay [2], in assay [3] and in assay [4] was “inactive” in each case.

On to `CC(=O)N1CCN(c2ccc(O)cc2)CC1`, for which the Potency entry in assay [1], in assay [2], in assay [3] and in assay [4] was “inactive” throughout.

For the origin of these results see PubChem BioAssay (Tox21).
